Results: PubChem BioAssay (NCI)
Compounds without any hit were thinned out: in the full panel of roughly 83,000, 20% have a hit.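 Values shown are percent growth following 48 h exposure of cells in 96-well plates to a single concentration of compound; below 10 was considered active.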 Values without a mark were called inactive. Calls of active or inactive are those of the source.

The compounds below were run on HL-60(TB) leukemia (assay: NCI-60 one-dose screen, 48 h (100 = growth as untreated, 0 = no growth, -100 = all killed)). Conditions: 10 µM unless noted.
`CCc1cccc2c1S/C(=C/c1ccc(OC)cc1)C2=O` was tested, and the growth was 5.21% (active). In the case of `Cc1cnc(Nc2ccc(OCCN3CCCC3)cc2)nc1Nc1cccc(S(=O)(=O)NC(C)(C)C)c1`, the growth is reported as -39.7% (active). Compound `CCCCn1c(Cc2ccc(OC)cc2)nc2cc(OC)c(OC)cc2c1=O` has a growth of 79.3%. Work on `O=C1CC2C=CCN2C=C1NC(=O)c1ccccc1` (centres undefined) yielded a growth of 100%. With `COc1cc(/C(C#N)=C/c2nc3c(N4CCOCC4)nc(Cl)nc3n2C)cc(OC)c1OC` the growth was -29% (active). Compound `CCCCCCCCn1cc(C2=C(c3coc4ccc(OC)cc34)C(=O)NC2=O)c2ccccc21` has a growth of 133%. In the case of `CN(C)Cc1cn(-c2ncc(-c3ccc(C(F)(F)F)cc3)c(NC3CCCCCC3)n2)nn1`, the growth is reported as 83.3%. With `COc1ccc2c(c1)c(-c1nc(-c3c[nH]c4ncccc34)cs1)cn2CCCN1CCCCC1` the growth was -60.8% (active). In the case of `O=C(c1ccccc1)c1c(/C=C/c2ccc(Cl)cc2)nc2ccccc2c1/C=C/c1cccs1`, the growth is reported as 102%. `Nc1nc(N)c2c(n1)NC(c1cccc(Nc3ccnc4cc(C(F)(F)F)ccc34)c1)CC(c1ccc(Cl)cc1)=N2` (centres undefined) showed a growth of 34.3%. For `C#C[C@]1(O)CC[C@H]2[C@@H]3CC=C4c5sc(-c6cccc(C)c6)nc5CC[C@]4(C)[C@H]3CC[C@@]21C`, the growth was 71.8%. `COC(=O)c1cc2cc(-c3ccc(OC)cc3)cnc2[nH]1` was tested, and the growth was -2.68% (active). `Clc1cn2cc(-c3ccc(Cl)c(Cl)c3Cl)nc2s1` was tested, and the growth was 85.3%. Compound `CCOC(=O)c1[nH]cc2c1CCc1sc(Nc3ccccn3)nc1-2` has a growth of 75.9%.
